Targets with a hit are over-represented here; the source holds about 7,900 in all. About 0.6% of all pairs of compound and target were hits.
The targets below were run with C1=CC=C2C(=C1)C3=NNC4=CC=CC(=C43)C2=O (assay: log2 fold change, soluble protein after heating vs DMSO (PISA); higher = thermal stabilisation; K562 cells, 10 uM, 30 min; active = over 0.2 and 3.5 SD of the protein, either way, in both replicates (recomputed)).
Method in brief: (§1)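 Quantification of soluble protein used TMTpro 16plex LC-MS/MS, with channel sums equalised. Samples were the supernatant after 21,000xg for 90 min of pooled aliquots from K562 cells (2×10^6 cells/mL) treated with 10 μM compound for 30 min, heated for 3 min over 48°C-58°C, and extracted in PBS with 0.5% NP-40 at 4°C. Values, from duplicates, describe thermal stability against control samples on a log2 fold-change scale.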

Chain of UniProt P52655 (P52655 whole entry, looked up): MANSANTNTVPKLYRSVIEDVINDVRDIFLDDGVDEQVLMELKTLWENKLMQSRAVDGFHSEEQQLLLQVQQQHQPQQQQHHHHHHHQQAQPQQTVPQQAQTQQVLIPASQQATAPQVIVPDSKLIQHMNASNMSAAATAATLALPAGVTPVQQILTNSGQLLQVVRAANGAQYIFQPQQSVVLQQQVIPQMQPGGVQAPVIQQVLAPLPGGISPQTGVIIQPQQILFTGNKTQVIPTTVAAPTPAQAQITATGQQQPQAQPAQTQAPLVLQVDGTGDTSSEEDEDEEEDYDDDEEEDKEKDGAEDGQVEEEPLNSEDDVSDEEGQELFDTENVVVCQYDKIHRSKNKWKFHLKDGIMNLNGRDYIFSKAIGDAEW
Chain of UniProt P21333 (P21333 whole entry, looked up): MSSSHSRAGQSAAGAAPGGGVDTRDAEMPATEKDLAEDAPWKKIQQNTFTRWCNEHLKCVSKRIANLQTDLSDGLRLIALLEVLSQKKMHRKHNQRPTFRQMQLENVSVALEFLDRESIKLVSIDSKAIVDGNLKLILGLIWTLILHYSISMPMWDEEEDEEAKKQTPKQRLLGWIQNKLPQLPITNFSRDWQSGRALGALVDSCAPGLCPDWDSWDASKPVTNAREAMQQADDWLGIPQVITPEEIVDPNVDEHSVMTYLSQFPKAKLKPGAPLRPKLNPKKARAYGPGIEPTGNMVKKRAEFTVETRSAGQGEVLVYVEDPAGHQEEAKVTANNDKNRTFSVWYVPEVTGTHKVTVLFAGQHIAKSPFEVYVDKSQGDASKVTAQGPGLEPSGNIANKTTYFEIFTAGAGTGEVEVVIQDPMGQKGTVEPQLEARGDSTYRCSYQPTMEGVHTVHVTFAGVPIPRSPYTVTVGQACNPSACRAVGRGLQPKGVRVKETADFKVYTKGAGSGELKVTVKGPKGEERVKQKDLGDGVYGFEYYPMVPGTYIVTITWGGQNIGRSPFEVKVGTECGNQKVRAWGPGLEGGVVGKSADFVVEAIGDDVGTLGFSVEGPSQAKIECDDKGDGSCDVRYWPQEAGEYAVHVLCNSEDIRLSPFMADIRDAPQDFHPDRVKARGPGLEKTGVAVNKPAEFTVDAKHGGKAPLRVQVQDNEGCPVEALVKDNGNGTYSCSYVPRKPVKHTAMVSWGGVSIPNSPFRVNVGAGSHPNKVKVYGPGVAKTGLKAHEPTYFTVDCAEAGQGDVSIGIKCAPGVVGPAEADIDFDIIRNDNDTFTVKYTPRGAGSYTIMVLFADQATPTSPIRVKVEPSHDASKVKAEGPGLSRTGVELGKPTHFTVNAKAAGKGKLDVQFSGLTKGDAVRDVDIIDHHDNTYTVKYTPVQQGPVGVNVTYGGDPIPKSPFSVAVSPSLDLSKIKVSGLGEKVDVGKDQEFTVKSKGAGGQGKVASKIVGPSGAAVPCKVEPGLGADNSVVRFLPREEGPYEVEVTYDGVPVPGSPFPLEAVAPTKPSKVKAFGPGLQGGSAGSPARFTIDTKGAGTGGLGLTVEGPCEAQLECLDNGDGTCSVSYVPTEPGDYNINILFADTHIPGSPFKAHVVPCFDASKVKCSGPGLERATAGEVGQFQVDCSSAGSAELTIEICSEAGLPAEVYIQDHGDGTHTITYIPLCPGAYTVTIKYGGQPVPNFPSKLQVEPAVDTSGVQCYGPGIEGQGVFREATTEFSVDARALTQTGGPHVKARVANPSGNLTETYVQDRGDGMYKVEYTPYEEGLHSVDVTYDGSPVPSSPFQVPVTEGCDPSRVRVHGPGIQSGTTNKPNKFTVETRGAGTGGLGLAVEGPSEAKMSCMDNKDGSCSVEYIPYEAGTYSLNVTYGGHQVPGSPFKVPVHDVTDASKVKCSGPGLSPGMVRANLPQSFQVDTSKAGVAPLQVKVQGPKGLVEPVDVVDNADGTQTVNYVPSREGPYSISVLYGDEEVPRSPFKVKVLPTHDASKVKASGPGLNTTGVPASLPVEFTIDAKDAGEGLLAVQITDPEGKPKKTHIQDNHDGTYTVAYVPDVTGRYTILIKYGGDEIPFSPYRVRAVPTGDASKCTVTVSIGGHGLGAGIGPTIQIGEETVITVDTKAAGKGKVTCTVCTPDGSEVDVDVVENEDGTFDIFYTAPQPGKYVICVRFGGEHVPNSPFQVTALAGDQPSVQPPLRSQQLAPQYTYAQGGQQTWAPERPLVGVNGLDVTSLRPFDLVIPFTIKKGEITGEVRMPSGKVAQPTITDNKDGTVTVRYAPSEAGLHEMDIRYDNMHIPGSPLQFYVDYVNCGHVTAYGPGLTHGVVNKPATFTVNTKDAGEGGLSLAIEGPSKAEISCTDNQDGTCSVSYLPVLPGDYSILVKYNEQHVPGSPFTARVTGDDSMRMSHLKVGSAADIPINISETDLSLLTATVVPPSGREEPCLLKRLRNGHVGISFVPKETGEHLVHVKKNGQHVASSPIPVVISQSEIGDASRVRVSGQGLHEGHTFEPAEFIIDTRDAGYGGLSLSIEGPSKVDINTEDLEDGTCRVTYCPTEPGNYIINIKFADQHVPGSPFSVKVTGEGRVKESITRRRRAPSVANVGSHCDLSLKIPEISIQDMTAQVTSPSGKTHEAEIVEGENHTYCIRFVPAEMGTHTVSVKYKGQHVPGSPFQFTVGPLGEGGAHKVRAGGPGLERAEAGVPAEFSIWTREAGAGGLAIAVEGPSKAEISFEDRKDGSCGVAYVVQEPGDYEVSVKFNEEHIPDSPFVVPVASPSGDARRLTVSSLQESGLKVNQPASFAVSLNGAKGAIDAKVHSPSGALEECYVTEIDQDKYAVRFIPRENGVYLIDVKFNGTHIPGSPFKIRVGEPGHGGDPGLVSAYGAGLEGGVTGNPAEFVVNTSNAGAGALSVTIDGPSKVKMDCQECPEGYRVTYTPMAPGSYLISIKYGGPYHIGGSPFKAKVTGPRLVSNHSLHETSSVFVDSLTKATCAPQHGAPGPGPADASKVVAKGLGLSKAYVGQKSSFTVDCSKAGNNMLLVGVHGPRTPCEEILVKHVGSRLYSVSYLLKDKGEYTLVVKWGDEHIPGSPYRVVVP
Chain of UniProt O95363 (O95363 whole entry, looked up): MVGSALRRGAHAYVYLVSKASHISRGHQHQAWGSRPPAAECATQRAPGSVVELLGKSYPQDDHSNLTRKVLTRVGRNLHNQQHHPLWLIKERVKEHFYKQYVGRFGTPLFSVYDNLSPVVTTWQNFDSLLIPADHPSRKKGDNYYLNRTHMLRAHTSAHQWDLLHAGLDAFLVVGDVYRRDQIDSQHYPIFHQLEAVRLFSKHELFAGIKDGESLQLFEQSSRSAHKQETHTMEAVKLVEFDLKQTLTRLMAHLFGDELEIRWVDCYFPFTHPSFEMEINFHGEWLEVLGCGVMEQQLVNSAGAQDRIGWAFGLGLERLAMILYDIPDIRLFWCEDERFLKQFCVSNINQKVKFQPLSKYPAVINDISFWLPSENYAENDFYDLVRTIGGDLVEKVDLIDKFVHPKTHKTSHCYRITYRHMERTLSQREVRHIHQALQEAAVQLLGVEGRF
Chain of UniProt P15976 (P15976 whole entry, looked up): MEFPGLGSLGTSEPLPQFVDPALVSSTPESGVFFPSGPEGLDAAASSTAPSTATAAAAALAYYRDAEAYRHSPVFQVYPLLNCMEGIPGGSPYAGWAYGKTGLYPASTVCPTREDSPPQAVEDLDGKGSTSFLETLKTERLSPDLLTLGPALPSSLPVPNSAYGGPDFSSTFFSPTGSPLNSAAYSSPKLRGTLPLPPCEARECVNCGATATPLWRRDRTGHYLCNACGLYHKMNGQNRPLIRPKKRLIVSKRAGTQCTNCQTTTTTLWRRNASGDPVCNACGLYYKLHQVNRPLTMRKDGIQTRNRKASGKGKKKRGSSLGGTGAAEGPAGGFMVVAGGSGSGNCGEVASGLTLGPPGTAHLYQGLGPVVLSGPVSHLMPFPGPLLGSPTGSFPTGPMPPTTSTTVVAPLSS
Chain of UniProt P50213 (P50213 whole entry, looked up): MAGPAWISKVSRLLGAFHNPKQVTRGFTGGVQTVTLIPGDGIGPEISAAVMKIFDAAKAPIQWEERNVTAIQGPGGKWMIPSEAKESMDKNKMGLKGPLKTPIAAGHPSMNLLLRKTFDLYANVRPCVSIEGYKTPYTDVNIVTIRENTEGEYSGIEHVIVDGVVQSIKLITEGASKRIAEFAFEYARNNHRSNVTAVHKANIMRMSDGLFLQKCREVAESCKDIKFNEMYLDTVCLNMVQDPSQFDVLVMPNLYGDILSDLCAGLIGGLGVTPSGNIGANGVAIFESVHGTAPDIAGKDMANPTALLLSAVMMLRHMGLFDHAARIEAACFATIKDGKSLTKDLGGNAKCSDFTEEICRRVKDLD
Chain of UniProt Q96HJ9 (Q96HJ9 whole entry, looked up): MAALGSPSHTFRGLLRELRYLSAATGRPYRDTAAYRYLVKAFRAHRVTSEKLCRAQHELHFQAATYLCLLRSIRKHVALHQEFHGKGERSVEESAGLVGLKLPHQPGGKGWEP
Chain of UniProt Q9NZC3 (Q9NZC3 whole entry, looked up): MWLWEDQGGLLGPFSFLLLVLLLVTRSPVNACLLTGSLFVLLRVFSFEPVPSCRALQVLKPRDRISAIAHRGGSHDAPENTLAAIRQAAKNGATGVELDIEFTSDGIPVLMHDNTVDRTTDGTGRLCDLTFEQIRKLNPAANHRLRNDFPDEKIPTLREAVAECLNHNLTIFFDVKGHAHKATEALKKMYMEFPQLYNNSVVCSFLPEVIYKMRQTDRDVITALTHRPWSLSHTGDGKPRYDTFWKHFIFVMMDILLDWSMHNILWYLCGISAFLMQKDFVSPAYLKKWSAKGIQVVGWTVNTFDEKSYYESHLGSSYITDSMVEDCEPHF
Chain of UniProt Q00688 (Q00688 whole entry, looked up): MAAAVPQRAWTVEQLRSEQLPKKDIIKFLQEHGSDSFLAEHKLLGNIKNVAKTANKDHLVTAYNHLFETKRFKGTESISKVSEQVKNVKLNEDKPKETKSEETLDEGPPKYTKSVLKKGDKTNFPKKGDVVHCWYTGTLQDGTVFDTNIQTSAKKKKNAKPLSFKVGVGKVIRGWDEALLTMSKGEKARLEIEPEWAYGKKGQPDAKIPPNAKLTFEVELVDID

log2 fold change, inactive:
HIST2H3A (UniProt Q71DI3) -0.004, FLNA (UniProt P21333) -0.017, H2AFX (UniProt P16104) -0.049, GTF2A1 (UniProt P52655) -0.029, GATA1 (UniProt P15976) -0.083, GALNT1 (UniProt Q10472) -0.003, FMC1 (UniProt Q96HJ9) 0.001, GDE1 (UniProt Q9NZC3) -0.023, IDH3A (UniProt P50213) 0.024, FARS2 (UniProt O95363) 0.065, FYB1 isoform 3 (UniProt O15117) -0.08

Each target was assayed with C1CCN(C1)C(=O)NC2=CC=CC(=C2)NC3=NC=C(C(=N3)NCCC4=CN=CN4)Br in the same assay as above.
Method in brief: as §1

log2 fold change, inactive:
FKBP3 (UniProt Q00688) -0.007, GPX4 (UniProt P36969) -0.036, HEXA (UniProt P06865) 0.01, HECTD1 (UniProt Q9ULT8) -0.076, GLUD2 (UniProt P49448) -0.005, GBF1 (UniProt Q92538) -0.026, HIKESHI (UniProt Q53FT3) -0.056, HBZ (UniProt P02008) -0.034, HIP1 (UniProt O00291) -0.209, HADHB (UniProt P55084) -0.206, GTPBP6 (UniProt O43824) 0.06, GOLPH3 (UniProt Q9H4A6) -0.101, GSTO1 (UniProt P78417) -0.005, GYG1 (UniProt P46976) -0.075, ICMT (UniProt O60725) -0.206, FANCD2 isoform 1 (UniProt Q9BXW9) -0.008, GMEB1 (UniProt Q9Y692) 0.004, GALNT2 (UniProt Q10471) 0.009, GCC2 (UniProt Q8IWJ2) -0.054, HAX1 (UniProt O00165) 0.027, GGT7 (UniProt Q9UJ14) -0.035, HDAC7 isoform 5 (UniProt Q8WUI4) -0.056, HSPA8 (UniProt E9PK54) -0.056, HIST2H3A (UniProt Q71DI3) 0.287, FLNA (UniProt P21333) -0.018, H2AFX (UniProt P16104) 0.231, GTF2A1 (UniProt P52655) -0.024, GATA1 (UniProt P15976) 0.031, GALNT1 (UniProt Q10472) 0.004, FMC1 (UniProt Q96HJ9) -0.026, GDE1 (UniProt Q9NZC3) 0.003, IDH3A (UniProt P50213) -0.009, FARS2 (UniProt O95363) 0.084, FYB1 isoform 3 (UniProt O15117) -0.041
